Data from ChEMBL document CHEMBL3433997, “St. Jude Leishmania screening dataset” (2016).

How the values were obtained:
Type in all cases: functional
[1] = target: Solute carrier family 2, facilitated glucose transporter member 1 (Homo sapiens) (UniProt P11166); test: ST_JUDE_LEISH: Cytotoxicity at 2uM final concentration against transgenic Leishmania Mexicana promastigotes LmGLUT1 that are glucose transport deficient and complemented with the human glucose transporter GLUT1. Activity is measured by DNA content using SYBR green in vitro
[2] = target: Hexose transporter 1 (Plasmodium falciparum) (UniProt O97467); test: ST_JUDE_LEISH: Cytotoxicity at 2uM final concentration against transgenic Leishmania Mexicana promastigotes LmPfHT that are glucose transport deficient and complemented with the Plasmodium falciparum hexose transporter. Activity is measured by DNA content using SYBR green in vitro
[3] = target: Glucose transporter (Leishmania mexicana) (UniProt O61059); test: ST_JUDE_LEISH: Cytotoxicity at 2uM final concentration against transgenic Leishmania Mexicana promastigotes LmGT2 that are glucose transport deficient and complemented with the L. Mexicana glucose transporter 2. Activity is measured by DNA content using SYBR green in vitro

Chain of Solute carrier family 2, facilitated glucose transporter member 1 (Homo sapiens) (P11166 whole entry): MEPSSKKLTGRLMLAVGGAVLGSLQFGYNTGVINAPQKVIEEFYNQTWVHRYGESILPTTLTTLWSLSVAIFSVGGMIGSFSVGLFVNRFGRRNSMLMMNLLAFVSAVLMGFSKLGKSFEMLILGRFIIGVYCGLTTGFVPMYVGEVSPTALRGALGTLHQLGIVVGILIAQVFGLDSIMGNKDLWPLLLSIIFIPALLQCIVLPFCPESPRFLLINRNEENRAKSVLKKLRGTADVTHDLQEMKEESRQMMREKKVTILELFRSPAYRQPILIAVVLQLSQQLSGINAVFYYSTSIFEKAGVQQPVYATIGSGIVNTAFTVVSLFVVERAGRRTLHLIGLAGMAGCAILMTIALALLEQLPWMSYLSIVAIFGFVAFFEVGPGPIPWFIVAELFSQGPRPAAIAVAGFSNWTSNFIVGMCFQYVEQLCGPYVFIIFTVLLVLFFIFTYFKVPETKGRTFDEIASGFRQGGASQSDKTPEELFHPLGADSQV

CCC(NC(=O)c1ccccc1NC(=O)c1ccc(C)cc1)C(=O)OC (configuration not stated)
inhibition [1]: -0.5%
inhibition [2]: 0.91%
inhibition [3]: 0.97%

O=C(Nc1ccc(-c2nc3ccccc3[nH]2)cc1)c1ccc(S(=O)(=O)N2CCc3ccccc32)cc1
inhibition [1]: 2.92%
inhibition [2]: 0.13%
inhibition [3]: 3.39%

CS(=O)(=O)c1ccc(CCNCc2ccc(-c3ccc(CN(C(=O)c4cccc(C#N)c4)C4CCN(Cc5ccccc5)CC4)cc3)nc2)cc1
inhibition [1]: 5.06%
inhibition [2]: 4.14%
inhibition [3]: 5.74%

COc1cc2c(c(Cl)c1OC)CCN(C(=O)C(F)(F)F)CC2c1ccccc1 (configuration not stated)
inhibition [1]: 6.36%
inhibition [2]: 5.47%
inhibition [3]: 4.64%

CCCc1cc(C(=O)N[C@@H](Cc2ccccc2)[C@H](O)CNC(C)C)c(F)c(N2CCCC2=O)c1
inhibition [1]: -2.2%
inhibition [2]: -0.79%
inhibition [3]: -0.74%

CN1CCN(c2ccnc3ccc(NC(=O)Cc4ccc5ccccc5c4)cc23)CC1
inhibition [1]: 0.96%
inhibition [2]: 2.53%
inhibition [3]: 2.12%

Cc1c(Cc2ccccc2)c(=O)oc2c(C)c3c(cc12)CN(CC(C)c1ccccc1)CO3 (configuration not stated)
inhibition [1]: 4.3%
inhibition [2]: 4.73%
inhibition [3]: 5.8%

Cc1[nH]c2ccc(NS(C)(=O)=O)cc2c1C1CCN(CCC2CCN(C(=O)/C=C/c3ccc(Cl)c(Cl)c3)CC2)CC1
inhibition [1]: -0.38%
inhibition [2]: -1.33%
inhibition [3]: -1.24%

CCOC(=O)CCCc1cc(NC2CCN(C)CC2)nc(Nc2ccc(C)cc2)n1
inhibition [1]: -2.45%
inhibition [2]: 0.71%
inhibition [3]: -2.59%

CCNc1nc(OCC(F)(F)F)nc(N(c2ccccc2)c2ccccc2)n1
inhibition [1]: 0.4%
inhibition [2]: 1.48%
inhibition [3]: 1.04%

COc1ccc2nccc([C@@H](O)CN3CCC(NC(=O)C(c4ccsc4)N4CCN(c5ccccc5)CC4)CC3)c2c1 (some centres not stated)
inhibition [1]: 4.17%
inhibition [2]: 3.07%
inhibition [3]: 1.54%

Cc1ccc(NCc2cccc(F)c2)cc1S(=O)(=O)N[C@@H]1CCN(C#N)C1
inhibition [1]: 7.1%
inhibition [2]: 3.53%
inhibition [3]: 1.18%

CC(CCON1C(N)=NC(N)=NC1(C)C)c1ccc(Cl)c(Cl)c1 (configuration not stated)
inhibition [1]: 26.6%
inhibition [2]: 41.4%
inhibition [3]: 27.7%

COc1ccc(C(=O)CC(=O)c2ccc(OC)cc2OC)c(OC)c1
inhibition [1]: 6.03%
inhibition [2]: 4.03%
inhibition [3]: 4.43%

COc1ccccc1Cn1ccnc1SCC(=O)Nc1cc(C(F)(F)F)ccc1Cl
inhibition [1]: -2.21%
inhibition [2]: -2.15%
inhibition [3]: -1.55%

CNCCCNCc1ccc(-c2ccc(F)c(Cl)c2)o1
inhibition [1]: 0.54%
inhibition [2]: 1.28%
inhibition [3]: 0.56%

COc1ccc2ncc(F)c([C@@H](O)CN3CCC(NCc4cc5c(cn4)OCS5)CC3)c2c1
inhibition [1]: 5.71%
inhibition [2]: 1.41%
inhibition [3]: 4.52%

C/C(=C\C(=O)NC1CC1)c1ccccc1OCc1ccccc1
inhibition [1]: 0.29%
inhibition [2]: -2.11%
inhibition [3]: 3.94%

Cc1ccccc1C1CCN(c2ncc(C(=O)NC3CC3)cc2Cl)CC1
inhibition [1]: -1.43%
inhibition [2]: 5.9%
inhibition [3]: 2.12%

CC(CN1CCN(C)CC1)C(=O)Nc1ccc(-c2ccc(-c3nc4cc(C(F)(F)F)ccc4[nH]3)cc2)cc1 (configuration not stated)
inhibition [1]: 6.67%
inhibition [2]: 4.86%
inhibition [3]: 2.49%

Cc1ccoc1C(=O)Nc1cccc(-c2cccc(-c3nc4cccc(C)c4[nH]3)c2)c1
inhibition [1]: 7.85%
inhibition [2]: 5.09%
inhibition [3]: 4.05%

Cc1[nH]c(C)c(-c2ccc(Oc3cccc(Cl)c3)cc2)c(=O)c1Cl
inhibition [1]: 9.05%
inhibition [2]: 7.78%
inhibition [3]: 4.29%

Cc1cc(-c2ccc3c(c2)CCN(CCCOc2ccc4c(c2)CCN4C(=O)/C=C/c2ccccc2Cl)CC3)no1
inhibition [1]: 5.8%
inhibition [2]: 12%
inhibition [3]: 4.78%

N#Cc1ccnc(-c2ccc(CNC3CCN(CC4Cn5c(=O)ccc6ccc(F)c4c65)CC3)cc2)c1 (configuration not stated)
inhibition [1]: 9.83%
inhibition [2]: 8.44%
inhibition [3]: 4.88%

COc1ccc(-c2cccc(NC(=O)c3ccc(C#N)cc3)c2)cc1CN1CCN(C)CC1
inhibition [1]: 16.1%
inhibition [2]: 14.8%
inhibition [3]: 11.3%

Cc1cccc2nc(-c3cccc(-c4cccc(NC(=O)c5c[nH]cn5)c4)c3)[nH]c12
inhibition [1]: 1.5%
inhibition [2]: 0.24%
inhibition [3]: -1.05%

COc1ccc2ncc(C#N)c(CCN3CCC(NCc4ccc5c(c4)NC(=O)CO5)CC3)c2c1
inhibition [1]: 12.7%
inhibition [2]: 9.55%
inhibition [3]: 8.73%

c1csc(-c2nc(N3CCCCC3)ncc2-c2ccsc2)n1
inhibition [1]: 4.57%
inhibition [2]: 4.73%
inhibition [3]: 2.33%

Cc1ccc(C(C(=O)Nc2ccc(N3CCNCC3)c(Cl)c2)c2ccccc2)cc1 (configuration not stated)
inhibition [1]: 4.78%
inhibition [2]: 0.84%
inhibition [3]: 1.72%

Cc1ccc(Oc2ccc(NC(=O)CNc3ccccc3N3CCCC3=O)cc2)cc1
inhibition [1]: 6%
inhibition [2]: 6.14%
inhibition [3]: 5.01%

O=C(NCCc1ccccc1)N(Cc1ccc(-c2cccc(CN3CCNCC3)c2)cc1)C1CCN(Cc2ccccc2)CC1
inhibition [1]: 1.57%
inhibition [2]: 1.61%
inhibition [3]: 0.74%

Nc1n[nH]c(-c2ccccc2Nc2ccnc3cc(-c4nccs4)ccc23)n1
inhibition [1]: 1.03%
inhibition [2]: 0.07%
inhibition [3]: -0.15%

CC1CN(Cc2ccc(-c3cccc(-c4nc5cc(F)ccc5[nH]4)c3)cc2)CC(C)O1 (configuration not stated)
inhibition [1]: 1.55%
inhibition [2]: 7.65%
inhibition [3]: 2.46%

CC(Oc1ccc(Cl)cc1Cl)c1nc(-c2ccc(NC(=O)c3ccco3)cc2)no1 (configuration not stated)
inhibition [1]: 2.46%
inhibition [2]: 1.87%
inhibition [3]: -0.2%

Clc1ccc(-c2cc(-c3csc(Nc4ccncc4)n3)on2)cc1
inhibition [1]: 1.41%
inhibition [2]: 5.17%
inhibition [3]: 1.32%

Cc1cc(N[C@@H](Cc2ccccc2)C(=O)NCCOc2ccccc2)nc(NCCc2ccccn2)n1
inhibition [1]: 6.81%
inhibition [2]: 6.41%
inhibition [3]: 3.94%

O=C(Nc1cccc(CN2CCN(C(=O)c3cccc(Cl)c3)CC2)c1)c1ccco1
inhibition [1]: -4.34%
inhibition [2]: 0.58%
inhibition [3]: 3.82%

Cc1cc(N(C)CCCN2CCCCC2)nc(Nc2ccc(Cl)cc2)n1
inhibition [1]: 0.51%
inhibition [2]: 2.38%
inhibition [3]: 2.88%

CCCOc1cccc(C(=O)N[C@@H](Cc2ccccc2)[C@H](O)CNCc2ccccc2OC)c1
inhibition [1]: 3.73%
inhibition [2]: 2.98%
inhibition [3]: 4.75%

c1cc(OCCN2CCCC2)ccc1CNC1CCN(CC2CCCCC2)CC1
inhibition [1]: -3.76%
inhibition [2]: -0.11%
inhibition [3]: -4.21%

CCCNCc1ccc(-c2ccc(CN(CCOC)C(=O)c3ccccc3)cc2)nc1
inhibition [1]: 1.21%
inhibition [2]: 0.61%
inhibition [3]: 1.11%

CCOc1cc2c(cc1OCC)C(c1ccc(O)c(Cl)c1)NCC2 (configuration not stated)
inhibition [1]: 11.9%
inhibition [2]: 13.1%
inhibition [3]: 10.3%

Cc1sc2nc(CSc3ccccc3)nc(N3CCN(CC(=O)N4CCCC4)CC3)c2c1C
inhibition [1]: 5.03%
inhibition [2]: 5.88%
inhibition [3]: 1.41%

CCCCCN1CCC(NC(=O)c2ccc(C(=O)Nc3ccc(C(C)C)cc3)cc2)C1 (configuration not stated)
inhibition [1]: 1.74%
inhibition [2]: 1.41%
inhibition [3]: 1.46%

N=C(NCCCCCCCCNC(=N)Nc1ccc(Cl)cc1)Nc1ccc(Cl)cc1
inhibition [1]: 5.92%
inhibition [2]: 0.99%
inhibition [3]: 8.78%

c1ccc2c(Nc3ccc(OCCOCCOc4ccc(Nc5c6ccccc6nc6ccccc56)cc4)cc3)c3ccccc3nc2c1
inhibition [1]: -2.9%
inhibition [2]: -1.87%
inhibition [3]: 4.94%

Cc1ccc(-n2ncc(C(=O)Nc3cc(Cl)cc(Cl)c3)c2C2CCNCC2)cc1C
inhibition [1]: 3.26%
inhibition [2]: 1.43%
inhibition [3]: -0.12%

CC(C)c1cc2c(ccc3nc(N)nc(N)c32)o1
inhibition [1]: 3.76%
inhibition [2]: 5.34%
inhibition [3]: 2.93%

CC[C@]1(C)C[C@@H](NC(=O)NC(=O)c2ccc(OC)cc2)[C@]2(C)[C@H](C)CC[C@]3(CCC(=O)[C@H]32)[C@@H](C)[C@@H]1OC(=O)NC(=O)c1ccc(OC)cc1
inhibition [1]: 7.7%
inhibition [2]: 5.47%
inhibition [3]: 7.04%
